Screens from PubChem BioAssay.
In the library only some 2.9% were active in any assay of this set; here they are far more common.
KDM5B inh = blocks human KDM5B histone demethylase activity. actives 2.6% (n = 220,000). Potency, µM (doses to about 57.7 µM), hits mostly inhibitors. AID 1347165. Q9UGL1. KDM5B demethylase, FDH-coupled NADH fluorescence (FDH is formaldehyde dehydrogenase); also: potency is read from the fitted curve at half-maximal effect; 0% is about no effect; nearly all actives have a fitted effect of over 70% in size
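KDM5BΔAP (200 nM final) in 50 mM HEPES pH 7.5, 0.01% Tween-20 was preincubated 10 min at RT with compound over a concentration range. Substrate mix (H3K4me3 12.5 µM, α-KG 25 µM, Fe²⁺, ascorbate, NAD⁺, FDH) was added, and NADH fluorescence change over 30 min gave dose-response curves.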
SNCA expr inh = reduces expression of the alpha-synuclein gene; HEK-293 SNCA-luciferase knock-in, luminescence, 24 h; Potency, µM (top dose mostly 57.2 µM), for inactives: at the top dose activity change, negative = inhibition, actives largely listed as inhibitors; actives 0.17% (n = 140,000);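 also: potency is read from the fitted curve at half-maximal effect; plate controls were DMSO cells for no effect and cell-free wells for full effect; nearly all actives have a fitted effect of over 45% in size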
HEK293 viab = cell viability loss counter-screen; HEK-293-SNCA-luc viability, GF-AFC fluorescence, 24 h; AID 1671193; actives 0.12% (n = 150,000); Potency, µM (titrated, usually from 57.1 µM), without a hit: at the top dose activity change, negative = cytotoxicity, most hits filed as cytotoxic;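 also: potency is read from the fitted curve at half-maximal effect; 0% = DMSO-treated cells and -100% = medium-only wells without cells; nearly all actives have a fitted effect of over 30% in size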
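HEK-293-SNCA-luc cells (1500/well) plated 24 h, then exposed 24 h to a dilution series; GF-AFC added 30 min at 37C, fluorescence 405/540 nm; normalised to medium-only and DMSO wells, Hill fit.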
IP6K1 inhibitor = blocks human inositol hexakisphosphate kinase 1 | IP6K1 kinase, ADP-Glo luminescence, 2 h; stronger effect = lower value | activity change, % (series mostly up to about 58 µM) | actives 0.81% (n = 140,000) | Q92551; in the data active = activity change below about -25%; also: % is scaled to controls: 0 for no effect and ±100 for the full control effect
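ADP-Glo luminescence measures ADP made by human IP6K1 during a 2 h RT reaction with ATP/IP6 (mix at 1.3 mM/130 uM); top library doses 57.5 and 19.1 uM final.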
* marks the source's active call; other numbers are inactive results; i = inactive; ? = inconclusive; nt = no result given; [ ] = dose if it differs, or a comment. Unless noted, calls follow the shape of the dose curve; as a rule, active = well fitted curve in the direction sought with a large enough effect; inconclusive = small, poorly fitted or top-dose-only effect, or another doubt; inactive = no such curve, though single readings can be large; an effect the other way counts as inactive or inconclusive.

SMILES	KDM5B inh	SNCA expr inh	HEK293 viab	IP6K1 inhibitor
COc1ccc(S(=O)(=O)N(CC(=O)NC2CCCCCC2)c2ccc(C)cc2)cc1OC	i	nt	nt	nt
COc1ccc(S(=O)(=O)N2CCc3ccccc32)cc1C(=O)OCC(=O)Nc1ccccc1	i	nt	nt	nt
O=c1cc(N2CCOCC2)oc2c(NCc3cnccn3)nccc12	35µM*	2%[87.6 µM]	-2%[87.6 µM]	-22
COc1ccc(/C=C/c2ccc3c(c2)C(=O)N2CC[C@H](NC(=O)CCC(=O)O)[C@H]2C(=O)N3)cc1	28µM*	-11%	-3%	7
Cc1noc(C)c1[S+](=O)([O-])N1CCC2(CC1)CC(=O)c1ccccc1O2	20µM*	6%	-2%	11
C#CCNC(=O)C1CN(c2cccc(Cl)c2)C(=O)N1 (centres undefined)	i	?	-18%[87.6 µM]	-10
Cc1ccc(Nc2ccnc(N3CCC(C(=O)N4CCOCC4)CC3)n2)cc1	nt	?	4%[12.5 µM]	-11
CCN(C(=O)c1cccc(F)c1F)[C@@H]1CCN(c2ncccc2C#N)C[C@H]1O	28µM*	-4%	2%	13
Cc1ccc(C(=O)N2CCCn3cc(-c4cccc(C#N)c4)nc32)cc1	32µM*	73%	5%	7
COc1cc2c(cc1OC)C(C[C@H]1CN(S(=O)(=O)c3cccs3)CC[C@H]1CC(=O)O)=NCC2	28µM*	-27%	6%	6
Cc1nn(CC(C)C)c2sc(C(=O)N3CCN(S(=O)(=O)c4ccc(F)c(Cl)c4)CC3)cc12	i	nt	nt	nt
O=C(Nc1ccccc1)c1nc2c(o1)CCN(Cc1cccs1)CC2	?	11µM*	-2%[87.6 µM]	-17
COc1ccc2c(c1)OCC(C(=O)NCCCN1CCCc3ccccc31)C2 (centres undefined)	?	11%	4%	16
CCCNC(=O)CCc1ccnc(N2CCOCC2)c1	28µM*	3%	-1%	-7
CCCOc1nccnc1NC1CCN(C(=O)NCC)CC1	28µM*	?	-9%	3
Cc1c(C#N)c(NC(=O)CSc2nnnn2-c2ccccc2)n(CC2CCCO2)c1C (centres undefined)	i	nt	nt	nt
COc1ccc(CN2CCCCCNC(=O)CC2c2ccccc2)cc1Cc1c(C)noc1C (centres undefined)	i	1%	-11%	-1
S=C(Nc1ccccc1)N[C@H]1CO[C@H]2[C@@H]1OC[C@@H]2Nc1nccc(-c2ccco2)n1	25µM*	-6%[87.6 µM]	-5%[87.6 µM]	4
O=C(NC1CCCC1)N1CCC(C(=O)N2CCCC(c3nc4ncccc4[nH]3)C2)CC1 (centres undefined)	nt	30%	-2%	-9
COc1ccc2[nH]c3c(c2c1)CCNC31CCN(C(=O)Cn2c(=O)oc3ccccc32)CC1	20µM*	62%	2%[12.5 µM]	-2
COc1ccc([C@@H]2CC(=O)c3c(O)cc(O[C@@H]4O[C@H](CO[C@@H]5O[C@@H](C)[C@H](O)[C@@H](O)[C@@H]5O)[C@@H](O)[C@H](O)[C@@H]4O)cc3O2)cc1O	nt	-14%	1%	nt
COc1ccc(-c2ccnc3nc(CCc4ccccc4)nn23)cc1OC	22µM*	41%	4%	-15
O=C(COc1ccccc1)N1C[C@@H]2C[C@H](C1)c1ccc(-c3cccc(C(F)(F)F)c3)c(=O)n1C2	22µM*	19%	-1%	3
CC(C)c1noc(CN2CCC(NC(=O)c3cnn(C)c3)CC2)n1	i	nt	nt	nt
Cc1ccc(Cn2cc(-c3ccncc3)cc2C(=O)NCC2CC2)cc1	35µM*	10%	3%	0
SMILES	KDM5B inh	SNCA expr inh	HEK293 viab	IP6K1 inhibitor
N#Cc1cccc(CN2Cc3[nH]cnc3C[C@H]2C(=O)NCc2ccco2)c1	32µM*	-14%[87.6 µM]	-13%[87.6 µM]	18
C=CC(=O)Nc1cccc(Nc2nc(NC3CCC(N(C)C)CC3)nc3c2ncn3C(C)C)c1 (centres undefined)	nt	3µM*	?	nt
COc1ccc(-c2ccc3c(c2)C(=O)N2CC[C@H](NC(=O)NC(C)C)[C@H]2C(=O)N3)c(OC)c1	?	4%	4%	0
Cc1cccc(OCC(=O)N2CCCC(c3[nH]ccc3C(N)=O)C2)c1 (centres undefined)	i	5%	22%[12.5 µM]	8
CCC(Cn1cnc(-c2ccccc2)c1-c1ccc(C#N)cc1)N1CCN(C)CC1 (centres undefined)	?	-12%	-20%	7
COc1cccc(-c2ccc(C(=O)NCCNC(=O)Nc3ccccc3)cc2)c1	nt	nt	nt	-6
